OTUD3 block = inhibitors of human OTUD3 deubiquitinase; purified OTUD3, Ub-rhodamine fluorescence, 2 h; OTU domain-containing protein 3 (Homo sapiens), Q5T2D3; 47,000 tested, 0.7% active; inhibition, % at 25 µM
USP28 block = inhibitors of human USP28 deubiquitinase; Ubiquitin carboxyl-terminal hydrolase 28 (Homo sapiens), Q96RU2; purified USP28, Ub-rhodamine cleavage fluorescence, 30 min; inhibition, % at 25 µM; 47,000 tested, 3% active; AID 1645857, 2021
USP30 block = inhibitors of human USP30 deubiquitinase; inhibition, % at 25 µM; purified USP30, Ub-rhodamine cleavage fluorescence; 47,000 tested, 5.3% active; Ubiquitin carboxyl-terminal hydrolase 30 (Homo sapiens), Q70CQ3
Target sequence (Q70CQ3 whole entry, looked up): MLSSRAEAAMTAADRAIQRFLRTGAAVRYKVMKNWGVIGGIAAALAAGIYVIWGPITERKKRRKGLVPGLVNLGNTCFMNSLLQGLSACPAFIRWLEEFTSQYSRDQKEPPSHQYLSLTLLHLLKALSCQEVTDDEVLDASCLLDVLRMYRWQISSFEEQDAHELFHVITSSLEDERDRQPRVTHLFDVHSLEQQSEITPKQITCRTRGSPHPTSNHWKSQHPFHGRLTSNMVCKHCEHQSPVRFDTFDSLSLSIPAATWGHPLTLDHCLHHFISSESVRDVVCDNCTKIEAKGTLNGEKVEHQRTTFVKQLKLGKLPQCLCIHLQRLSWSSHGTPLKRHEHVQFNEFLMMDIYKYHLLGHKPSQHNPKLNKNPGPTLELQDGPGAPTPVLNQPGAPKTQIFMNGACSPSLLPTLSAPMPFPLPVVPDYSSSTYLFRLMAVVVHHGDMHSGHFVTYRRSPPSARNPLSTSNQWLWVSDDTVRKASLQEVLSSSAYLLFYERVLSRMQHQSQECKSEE
USP17 block = inhibitors of human USP17 deubiquitinase. purified USP17, Ub-rhodamine cleavage fluorescence, 3 h. inhibition, % at 50 µM. 47,000 tested, 6.5% active. AID 1645855, 2021. Ubiquitin carboxyl-terminal hydrolase 17-like protein 5 (Homo sapiens), A8MUK1
The depositor's hits bear a star; · = no result given. A selection: hits, their analogues and other compounds. The true share with any hit is near 12%. Rule as the data show it: active = inhibition above about 30%; inactive = the rest.

SMILES | OTUD3 block | USP28 block | USP30 block | USP17 block
COc1cccc(C2CC(=O)Nc3n[nH]c(C)c32)c1OCc1ccccc1C (stereo not drawn) | 0 | 9 | 34* | 5
COc1cc(-c2ccno2)ccc1S(=O)(=O)Nc1ccccc1Cl | 6 | 60* | -14 | -12
COc1cccc(NC(=O)Cn2c(-n3nc(C)cc3C)nc3c(c2=O)CCC3)c1 | 5 | 3 | 14 | 5
Cc1ccc(C2c3c(-c4ccccc4O)n[nH]c3C(=O)N2Cc2ccco2)cc1 (stereo not drawn) | -3 | 65* | 46* | 44*
Cc1cc(NC(=O)c2cc(-c3ccccn3)n[nH]2)ccc1Br | -7 | -8 | -13 | -13
COc1ccccc1/C=C(/C(=O)N1CCN(Cc2ccc3c(c2)OCO3)CC1)c1ccccc1 | 14 | 14 | 42* | 15
CS(=O)(=O)c1ccc(-c2noc(C3(c4ccccc4)CCOCC3)n2)cc1 | -2 | -9 | 0 | 0
COc1ccc(C)cc1-n1nnnc1SCC(=O)c1cc(C)ccc1C | 12 | 22 | 32* | 4
CCOc1cccc(-c2noc(-c3nn(-c4cccc(C)c4)ccc3=O)n2)c1 | 0 | -7 | -3 | 1
COc1ccc(C(=O)Nc2ccc(O)cc2C(=O)O)cc1OC | 21 | 19 | 32* | 18
CCOc1ccc(-c2nc(C#N)c(N3CCN(C(=O)c4ccccc4C)CC3)o2)cc1 | 12 | 12 | 24 | 52*
COc1ccccc1-n1c(CNC(=O)c2ccc(S(=O)(=O)N3CCOCC3)cc2)nnc1SCc1ccc(Br)cc1 | -2 | 18 | 36* | 7
COc1ccccc1CNC(=O)CCCn1c(=O)c2ccccc2n(CC(=O)N2CCN(c3ccccc3)CC2)c1=O | 2 | -6 | -2 | 57*
CCc1nnc(-c2c(C)c(S(=O)(=O)N3CCCCC3)c(C)n2C)o1 | -3 | -10 | -6 | -1
Cc1ccc(CNC(=O)CCc2c(C)nn(-c3cc(N4CCOCC4)ncn3)c2C)cc1 | -2 | 0 | -8 | -1
COc1ccc(-c2c(NC(=O)c3cc(F)cc(F)c3)n[nH]c2C)cc1OC | 14 | 13 | 27 | ·
COc1ccccc1[C@]1(C(=O)N2CCOCC2)C[C@H]1COc1ccccc1 | 10 | 8 | 18 | 1
COc1ccc(S(=O)(=O)N2CCCCCC2c2sccc2C)cc1 (stereo not drawn) | 21 | -18 | 30* | 19
CSc1nc2ncc3c(=O)n(CC4CCCO4)ccc3n2n1 (stereo not drawn) | -1 | -4 | -2 | -7
COc1ccc(-c2nc(CNC(=O)Cc3ccc(Cl)cc3)cs2)cc1 | 10 | 19 | 8 | 36*
CC(C)n1nccc1-c1cnc(CC2CCN(S(C)(=O)=O)C2)cn1 (stereo not drawn) | 0 | -10 | -17 | -10
CN(C)CCCNc1ncc(-c2cccs2)c(-c2cccnc2)n1 | -9 | -13 | -7 | -18
CC1=NOC(C)(CNS(=O)(=O)c2ccc(C)cc2)C1 (stereo not drawn) | 9 | 3 | 14 | 2
N#Cc1ccc(Cl)cc1NC(=O)CN1C(=O)c2ccccc2S1(=O)=O | 1 | 4 | 18 | 11
O=C1C(O)=C(c2ccc(O)cc2)C(=O)C(O)=C1c1ccccc1 | 33* | 26 | 33* | 13
SMILES | OTUD3 block | USP28 block | USP30 block | USP17 block
O=C(Cn1cccc(S(=O)(=O)N2CCCCCC2)c1=O)Nc1ccc(F)cc1 | -72 | -18 | 5 | 42*
O=C(OCc1cccc(Cl)c1)c1ccc2ccccc2n1 | 17 | 91* | 21 | 25
C/C(=C\Cc1c(O)cc(C)c(C=O)c1O)CC[C@@]1(C)[C@H](C)CCC(=O)[C@@H]1C | -3 | 7 | 28 | 50*
CCn1c(=O)c(NCc2ccc(Cl)cc2)nc2ccncc21 | -3 | 9 | 34* | 48*
CC(C)(C)OC(=O)N[C@@H](Cc1ccccc1)C(=O)NCC1CCC(C(=O)NCCc2c[nH]c3ccccc23)CC1 (stereo partly drawn) | 0 | -11 | -12 | 44*
O=C1C/C(=C\c2cccc(Cl)c2)Cc2ccccc21 | 27 | 54* | 39* | 26
Cc1nc(-c2ccc(C(=O)Nc3ccc(F)cc3)cc2)cs1 | 10 | 21 | 33* | 19
COc1ccc(CCNC(=O)COC(=O)c2ccc(N3CCCC3=O)cc2)cc1 | 3 | 9 | 81* | 84*
COCCOc1ccc(C(=O)N[C@H](C)c2nc3cc(-c4ccccc4F)ncn3n2)cc1 | 0 | 0 | 8 | 0
Cc1cc(NC(=O)Cn2cnc3c(oc4ccccc43)c2=O)no1 | 1 | · | · | 72*
CC1OC2CC(=O)OC2C2=C1C(=O)c1c(O)cccc1C2=O (stereo not drawn) | 45* | 56* | -3 | 94*
Cc1ccc(-c2cn(CC(=O)NCc3cccc(F)c3)c(=O)o2)cc1 | 0 | 28 | 56* | 77*
O=C(C1CCCC1)N1CCC(c2nc3c(nnn3Cc3ccccc3Cl)c(=O)[nH]2)CC1 | 9 | 19 | 39* | 15
O=C(CCC(=O)N1CCC(C(=O)N2CCCCC2)CC1)Nc1ccc(Oc2ccccc2)cc1 | -4 | 6 | 11 | 7
Cn1cccc1C(=O)NC1CC(=O)N(c2ccc3c(c2)OCO3)C1 (stereo not drawn) | -4 | 3 | -2 | -4
CCc1ccc(NC(=O)Cc2nc(-c3ccc(O)cc3O)cs2)cc1 | -2 | · | · | 38*
O=C(NCc1ccc2c(c1)OCO2)[C@H]1C=CCN1C(=O)C1CCCCC1 | 0 | 7 | 0 | 0
CCOc1cccc(CNCc2ccncc2)c1OCc1ccccc1F | -27 | -45 | -262 | -30
CC(C)CC(=O)N1CCc2nc(C(=O)N3CCCCC3)sc2CC1 | -3 | -3 | 2 | 4
CCN(Cc1ccccc1)C(=O)c1cccc(N2C(=O)CCS2(=O)=O)c1 | -2 | 0 | 9 | 1
COc1ccccc1N1CCN(C(=O)c2cnc(NCc3ccccc3F)nc2C)CC1 | -19 | -15 | -16 | -25
O=C(Nc1ccc2c(c1)N(C(=O)C1CCCC1)CC2)c1c(F)cccc1F | 7 | 93* | 24 | 32*
O=C(COC(=O)c1ccc2c(c1)OCO2)Nc1ccc(N2CCCCC2)cc1 | -10 | 6 | -8 | 33*
Cc1nn(C)cc1NC(=O)Nc1ccc(F)cc1 | 13 | 14 | 30* | 11
CCc1ccccc1NC(=O)COc1ccccc1-c1nnc(-c2ccccc2)o1 | 11 | 18 | 38* | 53*
CCOc1ccc(-c2cn3ncsc3n2)cc1 | -5 | · | · | -16
O=C(Cn1ncc2c(N3CCCCC3)ncnc21)NCc1ccc2c(c1)OCO2 | 17 | 13 | 55* | 55*
O=C(COc1ccccc1)NCc1csc(-c2ccccc2)n1 | 12 | 11 | 31* | 44*
CCN[C@H]1C[C@@H](c2ccccc2)OC2(CCN(Cc3ccnn3C)CC2)C1 | 7 | 0 | -1 | -1
CCc1ccc(C(=O)COc2ncnc3sc(C)c(C)c23)cc1 | -24 | -10 | -97 | 15

Compound activity as filed in PubChem BioAssay.
